In the library only some 19% were active in any assay of this set; here they are far more common.
HT1080NT lethal: qHTS for induction of synthetic lethality in tumor cells producing 2HG: qHTS for the HT-1080-NT fibrosarcoma cell line; HT-1080-NT fibrosarcoma viability, CellTiter-Glo ATP luminescence, 48 h; Potency, µM (titrated, usually from 46.1 µM), without a hit: top-dose activity, negative = less viability, usual class: cytotoxic; actives 1.6% (n = 360,000); AID 686970, 2013;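 further: NT is the 2HG producing partner of a matched IDH1 knockdown line; potency means the concentration at half of the fitted maximal effect; 0% = DMSO-treated cells and -100% = media-only wells without cells; nearly all actives have a fitted effect of over 55% in size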
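A 48-hour cytotoxicity screen used HT-1080-NT cells plated 2 hours before compound delivery. ATP-based CellTiter-Glo luminescence measured viability, normalized to DMSO and no-cell controls.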
IL1B secr inh: qHTS for Inhibitors of Inflammasome Signaling: IL-1-beta AlphaLISA Primary Screen; THP-1 LPS/ATP IL-1B secretion, AlphaLISA, 16 h; hits give low values; activity change, % at 57.5 µM; actives 4.7% (n = 360,000); AID 743279, 2014; in the data active means activity change below about -50%; inconclusive means mostly about -30% to -49%
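Secreted IL-1B measured by AlphaLISA bead assay after 16 h compound exposure of THP-1 cells; compounds (final up to 57.5 uM) added 1 h before LPS (250 ng/mL) and ATP (1.25 mM) stimulation; lower signal means less secretion.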
HT1080 IDH1KD tx: qHTS for induction of synthetic lethality in tumor cells producing 2HG: qHTS for the HT-1080-IDH1KD cell line. HT-1080 IDH1 knockdown viability, ATP luminescence, 48 h. Potency, µM (titrated, usually from 46.1 µM), inactives show at the top dose activity, negative = toxicity, hits mostly cytotoxic. actives 2% (n = 360,000). AID 686971, 2013;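 further: potency means the concentration at half of the fitted maximal effect; 0% = DMSO wells and -100% = cell-free medium wells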
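After a 2 h attachment period, IDH1KD HT-1080 cells took pin-transferred compound for 48 h at 37 °C; ATP-based luminescence after 10 min room-temperature reagent incubation reported viability.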
DT40 TDP1 CPT: qHTS for Inhibitors of human tyrosyl-DNA phosphodiesterase 1 (TDP1): qHTS in cells in presence of CPT | chicken DT40 Tdp1-/-;hTDP1 cells + 20 nM CPT, ATP luminescence, 48 h | Potency, µM (series often up to 46.2 µM), for inactives: top-dose activity change, negative = growth inhibition, hits mostly inhibitors | actives 12% (n = 420,000) | AID 686979, 2013; further: potency means the concentration at half of the fitted maximal effect; nearly all actives have a fitted effect of over 55% in size
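Cell growth measured by CellTiter-Glo luminescence after a minimum 48 h, 37 C compound exposure with 20 nM CPT in Tdp1-knockout DT40 cells stably expressing hTDP1, seeded 400/well; qHTS titration format.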
TDP1 cell noCPT: qHTS for Inhibitors of human tyrosyl-DNA phosphodiesterase 1 (TDP1): qHTS in cells in absence of CPT; AID 686978, 2013; DT40 Tdp1-/- hTDP1 cells, no CPT, ATP luminescence, 48 h; Potency, µM (series often up to 46.2 µM), for the others: at the highest dose activity change, negative = growth inhibition, hits mostly inhibitors; actives 15% (n = 420,000); further: potency means the concentration at half of the fitted maximal effect; nearly all actives have a fitted effect of over 55% in size
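Chicken DT40 Tdp1-/- cells stably complemented with human TDP1 were seeded at 400 cells/well with DMSO in place of 20 nM camptothecin. After compound pinning, cells grew at least 48 hr at 37 °C; viability read by CellTiter-Glo luminescence.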
* = called active by the depositor; ? = inconclusive; nt = not tested or not shown; [ ] = another dose, or the depositor's remark. Unless noted, the call rests on the fitted dose curve; in most records, active means well fitted curve in the direction sought with a large enough effect; inconclusive means small, poorly fitted or top-dose-only effect, or another doubt; inactive means no such curve, though single readings can be large; an effect the other way counts as inactive or inconclusive. Unless noted, on the % scale 0 is the no-effect control and ±100 the full control effect.

SMILES	HT1080NT lethal	IL1B secr inh	HT1080 IDH1KD tx	DT40 TDP1 CPT	TDP1 cell noCPT
COc1ccc(C2C=C(c3ccc(Cl)cc3)Nc3nc(NC(=O)CCC(=O)O)nn32)cc1 (stereo not drawn)	nt	nt	nt	6%	-25%
Cc1c(C#N)c(N=CN(C)C)c(C(=O)c2ccccc2)n1-c1ccc(Br)cc1	-4%	0	-10%	18µM*	?
CC(C)c1ccc2occ(CC(=O)N(Cc3ccc(F)cc3)C3CCS(=O)(=O)C3)c2c1 (stereo not drawn)	nt	nt	nt	18µM*	?
CCN1C(=O)/C(=C\c2cn(-c3ccccc3)nc2-c2cccnc2)SC1=S	7%	9	14%	15µM*	?
CCc1cccc(Nc2ncnc3onc(-c4ccc(F)cc4)c23)c1	nt	nt	nt	23µM*	16µM*
COc1ccc2[nH]c(=O)c(CN(CCc3ccccc3)C(C)=O)cc2c1	9%[9.24 µM]	-11	2%	-26%	-16%
OCC1OC(n2cnc3c(/C=C(\O)c4ccccc4)ncnc32)C(O)C1O (stereo not drawn)	?	-7	15µM*	1.3µM*	1.5µM*
CC1CCN(C(=O)c2cc(S(=O)(=O)N3CCCCC3)c[nH]2)CC1	-1%	15	7%	-29%	?
CC(C)CN1CCCC2(CCN(C(=O)c3cc(C(F)(F)F)cc(C(F)(F)F)c3)CC2)C1	nt	nt	nt	-9%	-25%
Cc1ccccc1-n1c(SCC(=O)N2CCN(c3ccccn3)CC2)nnc1N1CCOCC1	0%	6	-1%	1%	-13%
O=[N+]([O-])c1ccc(OCC(O)CN2CCN(c3ccccc3F)CC2)cc1 (stereo not drawn)	3%	-11	0%	?	?
COc1ccc(/C=C/c2n[nH]c(=O)c(C#N)c2C)cc1	-15%	-97*	-15%	4%	?
Cc1cccc(C)c1N=Cc1c(C(F)(F)F)[nH][nH]c1=O	14%	7	1%	-11%	-13%
COc1ccc(CC(=O)Nc2cccc(C(C)=O)c2)cc1S(=O)(=O)N1CCOCC1	13%	10	11%	-2%	4%
O=C(O)c1ccc(CSc2nnnn2-c2ccc(F)cc2)cc1	1%	-2	4%	-3%	10%
CCOC(=O)C(C)Sc1ccc2nnc(-c3ccc(F)cc3)n2n1 (stereo not drawn)	18%	17	9%	?	?
COCCCNc1nnc(Cc2ccc(Cl)cc2)c(=O)[nH]1	0.92µM*	24	?	0.41µM*	0.82µM*
CCN(Cc1ccncc1)Cc1nc(CC2CC2)no1	2%	3	8%	-28%	?
COC(=O)CCS(=O)(=O)c1nc(-c2ccccc2)cc(C(F)(F)F)n1	7.1µM*	-105*	3.5µM*	3.3µM*	2.3µM*
COc1ccc(CN=C(N)N=C(N)N)cc1Cl	-22%	5	-19%	?	21µM*
COc1cc(-c2cc(C(=O)Nc3ccc(N4CCOCC4)cc3)c3ccccc3n2)cc(OC)c1OC	-1%	84	-1%	2.6µM*	1.8µM*
CC(CCc1ccccc1)NC(=O)COc1cc(F)ccc1[N+](=O)[O-] (stereo not drawn)	-4%	8	0%	1%	?
CCOc1ccc(CN(C)C(=O)CNC(=O)C2CCCCC2)cc1	1%	0	-5%	0%	-2%
CCOCc1cc(CN2CCC(CCC(=O)NC3CC3)CC2)ccc1OC	0%	3	1%	13%	14%
CC(=NNC(=O)c1ccncc1)c1ccccc1O	?	156	?	0.18µM*	0.13µM*
SMILES	HT1080NT lethal	IL1B secr inh	HT1080 IDH1KD tx	DT40 TDP1 CPT	TDP1 cell noCPT
CC1(C)CCC[C@@]2(C)C1CC[C@@](C)(O)[C@@H]2CC[C@@](C)(O)C1CO1 (stereo partly drawn)	nt	nt	nt	?	-5%[9.04 µM]
O=C1c2oc3ccccc3c(=O)c2C(c2ccccc2F)N1Cc1ccc2c(c1)OCO2 (stereo not drawn)	nt	nt	nt	-25%	?
C#CCOCCOCCOCCNc1nc(N2CCN(C(=O)CCCCCCCCCCNC(=O)[C@H](CCCCN)n3cc(C)nn3)CC2)nc(N2CCN(C(=O)CCCCCCCCCCNC(=O)[C@H](CCCN=C(N)N)n3cc(C[C@@H](C)CC)nn3)CC2)n1	?	-102*	?	23µM*	12µM*
Cc1onc(-c2ccccc2)c1C(=O)N/N=C/c1ccccc1OC(C)C	11%	?	13%	-22%	-22%
CCOc1cc2[nH]c(=S)n(CCN3CCC(C)CC3)c(=O)c2cc1OCC	-3%	-2	4%	-25%	-35%
CC(C)CCN(C(=O)CNC(=O)c1ccco1)C(C(=O)NC1CCCCC1)c1ccco1 (stereo not drawn)	1%	-14	3%	-12%	-29%
CO/N=C(/C(=O)NC1C(=O)N2C(C(=O)O)=C(COC(N)=O)CSC12)c1ccco1 (stereo not drawn)	nt	nt	nt	7%	0%
CN1C(=O)/C(=C/c2ccc(OCc3ccc(F)cc3)cc2)N(C)C1=S	-7%	-8	10%	-28%	-30%
COc1ccccc1N1CCN(C(=O)CCn2cnc3onc(-c4ccc(F)cc4)c3c2=O)CC1	nt	nt	nt	?	21µM*
COc1ccccc1CCC(=O)Nc1ccc2c(c1)c(=O)n(C)n2C	20%	0	17%	?	-18%
CN(c1ccccc1)S(=O)(=O)c1ccc(C(=O)Nc2ccncc2)cc1	-10%	-14	-11%	?	15µM*
